From PubChem BioAssay (Tox21)
Where “and” joins values, the source holds several entries; their conditions need not be identical. Equal entries are not always repeated. More than one record can exist for a structure, and the calls need not agree. Calls of active or inactive are those of the source. Entries that show only a call come without a potency. Unless noted, the call rests on the fitted dose curve; in most records, active means well fitted curve in the direction sought with a large enough effect in the repeat runs; inconclusive means weak or mixed curves; inactive means no such curve, though single readings can be large; an effect the other way counts as inactive or inconclusive.

How the values were obtained:
[1] = qHTS assay to identify small molecule antagonists of the glucocorticoid receptor (GR) signaling pathway - cell viability counter screen (AID 720693); further: nearly all actives have a fitted effect of over 55% in size
[2] = qHTS assay for identifying genotoxic compounds that show differential cytotoxicity against isogenic chicken DT40 cell lines with known DNA damage response pathways - wild type cell line (AID 743012); further: nearly all actives have a fitted effect of over 60% in size; further: potency means the concentration at half of the fitted maximal effect
Outline: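 Wild type DT40, 300 cells/well, ~0.5 h settle at 37 C/5% CO2; compounds in DMSO added by pintool; 40 h at 37 C/5% CO2; CellTiter-Glo, 30 min RT; luminescence.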

[3] = qHTS assay for identifying genotoxic compounds that show differential cytotoxicity against isogenic chicken DT40 cell lines with known DNA damage response pathways - Rev3 mutant cell line (AID 743014); further: nearly all actives have a fitted effect of over 55% in size; further: potency means the concentration at half of the fitted maximal effect
[4] = qHTS assay for identifying genotoxic compounds that show differential cytotoxicity against isogenic chicken DT40 cell lines with known DNA damage response pathways - Rad54/Ku70 mutant cell line (AID 743015); further: nearly all actives have a fitted effect of over 60% in size; further: potency means the concentration at half of the fitted maximal effect
[5] = qHTS assay to identify small molecule antagonists of the androgen receptor (AR) signaling pathway - cell viability counter screen (AID 743033; further: nearly all actives have a fitted effect of over 45% in size)
[6] = qHTS assay to identify small molecule antagonists of the androgen receptor (AR) signaling pathway using the MDA cell line - cell viability counter screen (AID 743041; further: nearly all actives have a fitted effect of over 45% in size)
Outline: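 Same-well cytotoxicity was assessed by CellTiter-Fluor in MDA-kb2 AR-luc cells after 16 h of compound treatment under R1881 agonism.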

[7] = qHTS assay to identify small molecule antagonists of the thyroid receptor (TR) signaling pathway - cell viability counter screen (AID 743064); further: nearly all actives have a fitted effect of over 50% in size; further: potency means the concentration at half of the fitted maximal effect
Outline: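 Same-well viability check: GH3.TRE-Luc cells stimulated with 1 nM T3 alongside test compound for 23.5 h, followed by CellTiter-Fluor fluorescence.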

[8] = qHTS assay to identify small molecule antagonists of the thyroid receptor (TR) signaling pathway (AID 743065); further: nearly all actives have a fitted effect of over 55% in size; further: potency means the concentration at half of the fitted maximal effect
Outline: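 GH3.TRE-Luc rat pituitary cells (two TREs driving luciferase) were dosed with compound, then stimulated with 1 nM T3 (final) for 23.5 h at 37 C. ONE-Glo luminescence was the read-out, with CellTiter-Fluor fluorescence as the cytotoxicity counter-screen.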

[9] = test system: thyroid hormone receptor (rat, GH3 cells); assay: qHTS assay to identify small molecule agonists of the thyroid receptor (TR) signaling pathway (AID 743066; calls by dose curve)
[10] = molecular target: Estrogen receptor (Homo sapiens) (UniProt P03372); assay: qHTS assay to identify small molecule antagonists of the estrogen receptor alpha (ER-alpha) signaling pathway (AID 743069; active means well fitted curve in the direction sought with a large enough effect in the signal ratio in the repeat runs, not every such curve was filed as active; inconclusive means weak or mixed curves, or effect the other way; inactive means no such curve, though single readings can be large or run the other way; the % refers to the signal ratio)
Sequence of Estrogen receptor (Homo sapiens) (P03372 whole entry, looked up): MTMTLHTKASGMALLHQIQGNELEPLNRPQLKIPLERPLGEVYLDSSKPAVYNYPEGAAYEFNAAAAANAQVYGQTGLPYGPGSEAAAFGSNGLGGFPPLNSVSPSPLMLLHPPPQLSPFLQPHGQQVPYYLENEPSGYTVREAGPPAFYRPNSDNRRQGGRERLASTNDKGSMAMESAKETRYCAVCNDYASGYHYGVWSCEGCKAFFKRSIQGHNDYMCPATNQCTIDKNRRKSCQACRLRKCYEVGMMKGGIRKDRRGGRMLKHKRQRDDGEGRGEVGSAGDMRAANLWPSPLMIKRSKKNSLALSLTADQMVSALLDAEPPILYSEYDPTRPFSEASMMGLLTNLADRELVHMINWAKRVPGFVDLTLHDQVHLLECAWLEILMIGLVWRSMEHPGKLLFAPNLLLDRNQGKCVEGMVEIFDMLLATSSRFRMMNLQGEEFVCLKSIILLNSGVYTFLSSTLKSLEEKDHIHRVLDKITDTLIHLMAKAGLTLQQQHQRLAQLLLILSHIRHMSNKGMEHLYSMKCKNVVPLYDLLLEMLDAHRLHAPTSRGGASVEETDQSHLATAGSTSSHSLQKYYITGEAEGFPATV
Outline: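 Reporter cells (ER-alpha-bla, HEK293 background) are conditioned overnight in stripped-serum medium (2% charcoal-stripped FBS). Compound and 17beta-estradiol exposure runs 18 hr at 37C, 5% CO2.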

[11] = qHTS assay to identify small molecule antagonists of the estrogen receptor alpha (ER-alpha) signaling pathway - cell viability counter screen (AID 743074; calls by dose curve;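 further: HEK293 cells carrying ER-alpha-UAS-bla reporter stimulated with 17beta-estradiol; nearly all actives have a fitted effect of over 45% in size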)
[12] = molecular target: Estrogen receptor (Homo sapiens) (UniProt P03372); assay: qHTS assay to identify small molecule agonists of the estrogen receptor alpha (ER-alpha) signaling pathway (AID 743075; calls by dose curve;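 further: HEK293 GripTite cells with ER-alpha and UAS-driven beta-lactamase reporter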; further: potency means the concentration at half of the fitted maximal effect)
[13] = molecular target: Estrogen receptor (Homo sapiens) (UniProt P03372); assay: qHTS assay to identify small molecule agonists of the estrogen receptor alpha (ER-alpha) signaling pathway using the BG1 cell line (AID 743079); further: nearly all actives have a fitted effect of over 20% in size; further: potency means the concentration at half of the fitted maximal effect
[14] = qHTS assay to identify small molecule antagonists of the estrogen receptor alpha (ER-alpha) signaling pathway using the BG1 cell line (AID 743080; calls by dose curve;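 further: BG1 cells stimulated with 17beta-estradiol alongside compound; nearly all actives have a fitted effect of over 25% in size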); details: BG1Luc4E2 ERE-luciferase antagonist mode, luminescence; activity change, negative = inhibition: at 70.3 µM (top of the series)
Outline: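 Luminescence from a 4×ERE-luciferase reporter in BG1-Luc-4E2 cells served as read-out. Cells, pre-cultured 5 days in stripped-serum phenol-red-free medium, were exposed to compound with 17beta-estradiol co-stimulation for 21.5 h at 37 C.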

[15] = qHTS assay to identify small molecule antagonists of the estrogen receptor alpha (ER-alpha) signaling pathway using the BG1 cell line - cell viability counter screen (AID 743081);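 further: compound given together with 17beta-estradiol as the ER stimulus; nearly all actives have a fitted effect of over 45% in size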
[16] = molecular target: Aromatase (Homo sapiens) (UniProt P11511); assay: qHTS assay to identify aromatase inhibitors (AID 743083); further: nearly all actives have a fitted effect of over 55% in size; further: potency means the concentration at half of the fitted maximal effect
Sequence of Aromatase (Homo sapiens) (P11511 whole entry, looked up): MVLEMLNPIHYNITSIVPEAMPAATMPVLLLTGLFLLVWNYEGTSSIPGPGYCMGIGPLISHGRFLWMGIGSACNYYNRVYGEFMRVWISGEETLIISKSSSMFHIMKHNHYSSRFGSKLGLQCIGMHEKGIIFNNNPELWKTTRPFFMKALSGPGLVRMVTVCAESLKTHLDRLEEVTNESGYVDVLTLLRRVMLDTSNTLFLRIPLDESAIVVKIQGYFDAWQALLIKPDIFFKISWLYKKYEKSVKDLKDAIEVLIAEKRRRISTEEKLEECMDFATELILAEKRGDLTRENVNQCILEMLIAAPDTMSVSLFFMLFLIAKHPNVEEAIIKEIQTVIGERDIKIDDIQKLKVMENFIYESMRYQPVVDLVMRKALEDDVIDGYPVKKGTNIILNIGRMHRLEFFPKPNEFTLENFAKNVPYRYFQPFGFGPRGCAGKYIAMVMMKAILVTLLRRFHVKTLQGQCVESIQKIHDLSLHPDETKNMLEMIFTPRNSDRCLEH

[17] = molecular target: Androgen receptor (Homo sapiens) (UniProt P10275); assay: qHTS assay to identify small molecule antagonists of the androgen receptor (AR) signaling pathway (AID 743035; active means well fitted inhibition curve with a large enough effect in the signal ratio in the repeat runs, not every such curve was filed as active; inconclusive means weak or mixed curves, or effect the other way; inactive means no such curve, though single readings can be large or run the other way; the % refers to the signal ratio; further: potency means the concentration at half of the fitted maximal effect)
Sequence of Androgen receptor (Homo sapiens) (P10275 whole entry, looked up): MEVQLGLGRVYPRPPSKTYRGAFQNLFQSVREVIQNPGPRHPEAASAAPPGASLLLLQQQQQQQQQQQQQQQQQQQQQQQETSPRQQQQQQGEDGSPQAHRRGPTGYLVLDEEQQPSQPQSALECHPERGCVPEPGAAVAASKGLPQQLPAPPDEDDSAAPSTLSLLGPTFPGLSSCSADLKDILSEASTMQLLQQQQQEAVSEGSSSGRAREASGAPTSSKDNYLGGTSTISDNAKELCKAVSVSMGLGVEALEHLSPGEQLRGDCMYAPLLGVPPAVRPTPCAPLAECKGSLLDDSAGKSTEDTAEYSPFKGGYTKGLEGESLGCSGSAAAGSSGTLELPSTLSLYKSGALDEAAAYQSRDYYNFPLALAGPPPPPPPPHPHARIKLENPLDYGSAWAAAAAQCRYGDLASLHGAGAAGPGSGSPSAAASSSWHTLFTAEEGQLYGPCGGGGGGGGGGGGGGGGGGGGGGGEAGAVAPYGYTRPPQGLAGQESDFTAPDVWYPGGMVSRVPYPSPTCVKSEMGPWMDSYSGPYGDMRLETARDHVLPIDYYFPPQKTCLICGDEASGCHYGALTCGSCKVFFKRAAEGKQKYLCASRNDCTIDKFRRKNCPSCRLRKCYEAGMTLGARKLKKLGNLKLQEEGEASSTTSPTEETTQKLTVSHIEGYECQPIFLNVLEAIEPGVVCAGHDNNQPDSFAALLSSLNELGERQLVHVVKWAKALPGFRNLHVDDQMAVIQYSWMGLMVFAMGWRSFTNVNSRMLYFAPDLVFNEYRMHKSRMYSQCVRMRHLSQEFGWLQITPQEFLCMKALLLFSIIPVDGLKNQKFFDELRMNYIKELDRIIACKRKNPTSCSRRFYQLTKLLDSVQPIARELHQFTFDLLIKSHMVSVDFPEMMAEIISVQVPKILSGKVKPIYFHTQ
Outline: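 Fluorescence from a beta-lactamase FRET substrate (LiveBLAzer B/G, 2 h, room temperature) measured inhibition of R1881-stimulated signaling in GeneBLAzer AR-UAS-bla HEK293 cells exposed to compound for 16 h at 37C.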

[18] = molecular target: Androgen receptor (Homo sapiens) (UniProt P10275); assay: qHTS assay to identify small molecule agonists of the androgen receptor (AR) signaling pathway (AID 743036; active means well fitted activation curve with a large enough effect in the signal ratio in the repeat runs, with a control signal flat, not every such curve was filed as active; inconclusive means weak or mixed curves, or effect the other way; inactive means no such curve, though single readings can be large or run the other way; the % refers to the signal ratio)
Outline: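 Agonist activity was scored by beta-lactamase reporter fluorescence in stably transfected HEK293 cells exposed to compounds for 16 h at 37C and 5% CO2. Substrate loading took 2 h at room temperature.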

[19] = molecular target: Androgen receptor (Homo sapiens) (UniProt P10275); assay: qHTS assay to identify small molecule agonists of the androgen receptor (AR) signaling pathway using the MDA cell line (AID 743040; further: nearly all actives have a fitted effect of over 20% in size)
Outline: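 Human breast carcinoma MDA-kb2 reporter cells (MMTV-luc, AR/GR elements) were treated for 16 h at 37C in 0% CO2 following a 5 h settling period. Signal was quantified by ONE-Glo luminescence.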

[20] = molecular target: Androgen receptor (Homo sapiens) (UniProt P10275); assay: qHTS assay to identify small molecule antagonists of the androgen receptor (AR) signaling pathway using the MDA cell line (AID 743042; further: nearly all actives have a fitted effect of over 55% in size)
Outline: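 MDA-kb2 breast carcinoma cells carrying MMTV-luciferase (AR/GR responsive) were co-treated with compounds and the agonist R1881 for 16 h at 37C. Inhibition read as ONE-Glo luminescence; CellTiter-Fluor fluorescence measured in parallel for cytotoxicity.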

| SMILES | Potency [1] | Potency [2] | Potency [3] | Potency [4] | Potency [5] | Potency [6] | Potency [7] | Potency [8] | Potency [9] | Potency [10] | Potency [11] | Potency [12] | Potency [13] | Potency [14] | Potency [15] | Potency [16] | Potency [17] | outcome [18] | outcome [19] | Potency [20] |
| --- | --- | --- | --- | --- | --- | --- | --- | --- | --- | --- | --- | --- | --- | --- | --- | --- | --- | --- | --- | --- |
| Cc1ncc([N+](=O)[O-])n1C | inactive | inactive | inactive | inactive | inactive | inactive | inactive | inactive | inactive | inactive | inactive | inactive | inactive | inactive | inactive | inactive | – | – | – | – |
| Cc1cccc(C)c1 | inactive | inactive | inactive | inactive | inactive | inactive | inactive | inactive | inactive | inactive | inactive | inactive and 1.34 µM [inconclusive] (active) | inactive and 26.5 µM (active) | inactive | inactive | inactive | – | – | – | – |
| CCCCCCc1ccc(O)cc1O | inactive | 48.6 µM (active) | 54.6 µM (active) and 38.6 µM (active) | 21.7 µM (active) | inactive | inactive | 54.6 µM (active) and 54.5 µM (active) | 61.3 µM (active) | inactive | – | inactive | – | – | – | inactive | inactive and 61.1 µM (active) | inactive and 43.8 µM (active) and 43.6 µM (active) | inactive | inactive | inactive |
| CN(N=O)C(=O)N[C@@H]1[C@@H](O)[C@H](O)[C@@H](CO)O[C@@H]1O | inactive | inactive | inactive | inactive | inactive | inactive | inactive | inactive | inactive | inactive | inactive | inactive | inactive | inactive | inactive | inactive | – | – | – | – |
| NC1CCCCC1 | inactive | inactive | 54.8 µM (active) and inactive | 61.5 µM (active) and inactive | inactive | inactive | inactive | inactive | inactive | inactive | inactive | inactive | inactive | inactive | inactive | inactive | – | – | – | – |
| CN1CCC[C@H]1c1cccnc1 | inactive | inactive | inactive | inactive | inactive | inactive | inactive | inactive | inactive | – | inactive | – | – | inactive | inactive | inactive | – | – | – | – |
